Results from PubChem BioAssay (NCI).
Compounds without any hit were thinned out: in the full panel of roughly 83,000, 20% have a hit.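 How to read the values: 0–100, growth inhibition (40 = 60% inhibited); 0, no net growth; -100 to 0, cell death (-40 = 40% of starting cells died; -100 = all dead).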 A number with no mark means an inactive call. Activity calls are given as the source filed them. How the source made its calls: active means growth percent below 10; inactive means the rest.

What follows are compounds tested on OVCAR-3 ovarian (assay: NCI-60 one-dose screen, 48 h (100 = growth as untreated, 0 = no growth, -100 = all killed)). Details: 10 µM unless noted.
Work on `CCCCCN1C=C/C(=C\C(=O)N(C)c2ccc(Oc3ccccc3)cc2)c2ccccc21` yielded a growth of 83.6%. `CNC(=O)c1cncc(Cn2nc(C)c(NC(=O)c3ccc(COc4ccc(C(F)(F)F)cc4C)cc3)c2C)c1` gave a growth of 41%. `Nc1c(C(=O)Nc2ccnc3ccccc23)sc2nc3c(cc12)CN(Cc1ccccc1)CC3` was tested, and the growth was 85.1%. Work on `CC1=C(C(=O)/C=C/c2ccc(N(C)C)cc2)C(c2ccccc2)NC(=S)N1` (configuration not stated) yielded a growth of 109%. Work on `Nc1nc(Nc2ccccc2SSc2ccccc2Nc2nc(N)nc(-c3cccs3)n2)nc(-c2ccsc2)n1` yielded a growth of 90.4%. With `COc1cc2c(cc1OC)C(=O)/C(=C/c1cc(C)c(O)c(C)c1)S2` the growth was -5.93% (active). `COc1cc2c(=O)n(CCCN(C)C)c3c4cc5c(cc4ccc3c2cc1OC)OCO5` showed a growth of 65.5%. Compound `CCN(CC)CC[n+]1cc2cc(OC)c(OC)cc2c2ccc3cc4c(cc3c21)OCO4` has a growth of 13.4%. With `O=C(Nc1ccc(NC(=O)c2cc(=O)[nH]c3ccccc23)cc1)Nc1cccc(Cl)c1` the growth was 89.2%. Work on `COc1ccc(/C=C2\Oc3cc(OCCCN4CCCCC4)ccc3C2=O)cc1OC` yielded a growth of 93%. In the case of `Cc1nc(N)nc(N[C@@H](C)c2nc3cccc(NCc4ccc(C(=O)NO)cc4)c3c(=O)n2-c2ccccc2)n1`, the growth is reported as 85.9%. `Cc1ccc(/C=N/NC(=O)CSc2nc3ccccc3c(=O)n2Cc2ccc(S(N)(=O)=O)cc2)cc1` gave a growth of 79.6%. With `COc1cc(/C(C)=C(\c2ccc(Cl)cc2)c2ccc(OCCN3CCCC3)cc2)ccc1F` the growth was 63%. `COc1cc2nc(-c3ccc(Cl)cc3)cc(OCCCN3CCOCC3)c2cc1OC` was tested, and the growth was 77.8%. `COc1ccc(NC(N)=NCCCOc2ccc(F)cc2)cc1` was tested, and the growth was 99.9%. Work on `COC(=O)CNC(=O)[C@]12CCC(C)(C)C[C@H]1C1=CC[C@@H]3[C@@]4(C)Cc5c([nH]c6ccccc56)C(C)(C)[C@@H]4CC[C@@]3(C)[C@]1(C)CC2` yielded a growth of 93%. For `C[C@H]1[C@H](C)CC[C@]2(C(=O)Nc3ccc4ncccc4c3)CC[C@]3(C)C(=CC[C@@H]4[C@@]5(C)CCCNC(C)(C)[C@@H]5CC[C@]43C)[C@H]12`, the growth was -45.1% (active). With `COc1cc(NC(C)CCCNC(=O)CCC(=O)NCCCNCCCCCCCCCCNCCCNC(=O)CCC(=O)NCCCC(C)Nc2cc(OC)cc3cccnc23)c2ncccc2c1` (configuration not stated) the growth was 41.4% [8 µM]. `CCCCCN1C=C/C(=C\C(=O)n2ccc3ccccc32)c2ccccc21` was tested, and the growth was 86.4%. With `Cc1cc2nc3c4ccc(Br)cc4n(CCN(C)C)c3nc2cc1C` the growth was 21.1%. Work on `CC1(C)CC(=O)C2=C(C1)N(c1ccc(F)cc1F)C(N)=C(C#N)C2c1cc(Br)ccc1F` (configuration not stated) yielded a growth of 99.7%. Work on `C[C@H]1[C@H](C)CC[C@]2(C(=O)NCC#CCN3CCN(C)CC3)CC[C@]3(C)C(=CC[C@@H]4[C@@]5(C)Cc6c([nH]c7ccccc67)C(C)(C)[C@@H]5CC[C@]43C)[C@H]12` yielded a growth of 82.6%. For `COc1cc2nc(-c3ccc(C(F)(F)F)cc3)cc(OCCCN3CCOCC3)c2cc1OC`, the growth was 61.6%. `O=C1c2c(c3c4cccc(F)c4[nH]c3c3ccc4ccccc4c23)C(=O)N1O` gave a growth of 36%. With `O=C1OC(Cc2ccccc2)C1c1ccccc1` (configuration not stated) the growth was 110%. Compound `COc1cccc(/C=N/NC(=O)c2cnn3c2NC(c2ccccc2)C3)c1Oc1ccccc1` (configuration not stated) has a growth of 42%. `COc1ccc(NC(=O)c2cc(NCc3cc(O)ccc3O)ccc2O)cc1` was tested, and the growth was 84.3%. `COc1cc2nc(-c3ccc(Cl)cc3)cc(OCCCN3CCCC3)c2cc1OC` gave a growth of 74.4%. For `COc1ccc(C/C(=C(\C)c2ccc(OCCN3CCCC3)cc2)c2ccc(OCCN3CCCC3)cc2)cc1`, the growth was 29%. `COc1cc(NC(C)CCCNC(=O)CCC(=O)NCCCNCCCCCCCCNCCCNC(=O)CCC(=O)NCCCC(C)Nc2cc(OC)cc3cccnc23)c2ncccc2c1` (configuration not stated) gave a growth of 39.8%. In the case of `COc1ccc(Cc2cnc(NC(=O)c3ccc4c(c3)OCCO4)s2)cc1`, the growth is reported as 6.58% (active). `CC(=O)N1c2ccccc2NC2=C(C(=O)NC2(C)C)C1c1ccco1` (configuration not stated) showed a growth of 97.1%. In the case of `O=S(=O)(NCCNc1nccc(-c2c(-c3cccc(F)c3)nc3sccn23)n1)c1ccc(Cl)cc1`, the growth is reported as 65.4%. `CC(Sc1nc2sc3c(c2c(=O)n1-c1ccc(Cl)cc1)CCCC3)C(=O)Nc1nc(-c2ccc(Br)cc2)cs1` (configuration not stated) showed a growth of 114%. In the case of `C[C@@H](Nc1ncnc2ccc(-c3cnc(N)nc3)cc12)c1ccc(F)cc1`, the growth is reported as 69.2%. In the case of `CC1(C)CC[C@]23CC[C@]4(C)[C@H](CC[C@@H]5[C@@]6(C)CCCNC(C)(C)[C@@H]6CC[C@]54C)[C@H]2[C@H]1OC3`, the growth is reported as -31.2% (active). With `COc1ccc(C(=O)c2nc3ccccc3n2CC(=O)c2ccc(Cl)cc2)cc1` the growth was -6.3% (active).
